Measurements: PubChem BioAssay (Tox21)
Unmarked numbers belong to inactive results. Results filed as inconclusive are left out. Entries that show only a call come without a potency. Active and inactive are the calls of the source. Unless noted, calls come from the whole dose curve.

Legend:
[1] = Nuclear factor erythroid 2-related factor 2/antioxidant responsive element (Nrf2/ARE) small molecule agonists: qHTS cell viability counter screen in human keratinocytes (AID 1919968; active = well fitted curve in the direction sought with a large enough effect in the repeat runs; an effect the other way counts as inactive or inconclusive; note: nearly all actives have a fitted effect of over 55% in size; note: potency is the fitted concentration of half-maximal effect)
Procedure, shortened: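 Cells of the KeratinoSens line were plated at 1,500 per well and left for 5 h before compound transfer from DMSO stocks. After a 23 h incubation (37 C, 5% CO2), CellTiter-Fluor was added. Signal was taken as fluorescence intensity 1 h later.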

[2] = Nuclear factor erythroid 2-related factor 2/antioxidant responsive element (Nrf2/ARE) small molecule agonists: luciferase reporter gene qHTS assay in human keratinocytes (AID 1919969); note: nearly all actives have a fitted effect of over 35% in size; note: potency is the fitted concentration of half-maximal effect
[3] = target: Gonadotropin-releasing hormone receptor (Homo sapiens) (UniProt P30968); test: Human gonadotropin-releasing hormone receptor (GnRHR) small molecule agonists, calcium flux assay in GnRHR-HEK293 cells (AID 1920063); note: nearly all actives have a fitted effect of over 35% in size
Gonadotropin-releasing hormone receptor (Homo sapiens), sequence (P30968 whole entry, looked up): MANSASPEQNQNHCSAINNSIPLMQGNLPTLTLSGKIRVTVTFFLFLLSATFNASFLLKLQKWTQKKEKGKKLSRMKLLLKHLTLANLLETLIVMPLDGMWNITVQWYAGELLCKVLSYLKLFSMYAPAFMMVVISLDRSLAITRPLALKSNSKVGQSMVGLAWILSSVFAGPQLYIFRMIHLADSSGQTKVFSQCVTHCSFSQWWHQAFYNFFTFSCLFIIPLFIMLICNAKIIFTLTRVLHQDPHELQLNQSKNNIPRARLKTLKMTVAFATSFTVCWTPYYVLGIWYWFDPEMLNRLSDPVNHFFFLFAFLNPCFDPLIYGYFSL
Procedure, shortened: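 Compounds dissolved in DMSO are pin-transferred onto dye-loaded GnRHR-HEK293 cells, which were seeded 18 h before at 37 C/5% CO2. Calcium signal is read as fluorescence intensity at 1 s intervals for 3 min.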

[4] = target: KiSS-1 receptor (Homo sapiens) (UniProt Q969F8); test: Human kisspeptin (KISS1R) small molecule agonists, calcium flux assay in KISS1R-HEK293 cells (AID 1920064; active = well fitted curve in the direction sought with a large enough effect in the repeat runs; an effect the other way counts as inactive or inconclusive)
KiSS-1 receptor (Homo sapiens), sequence (Q969F8 whole entry, looked up): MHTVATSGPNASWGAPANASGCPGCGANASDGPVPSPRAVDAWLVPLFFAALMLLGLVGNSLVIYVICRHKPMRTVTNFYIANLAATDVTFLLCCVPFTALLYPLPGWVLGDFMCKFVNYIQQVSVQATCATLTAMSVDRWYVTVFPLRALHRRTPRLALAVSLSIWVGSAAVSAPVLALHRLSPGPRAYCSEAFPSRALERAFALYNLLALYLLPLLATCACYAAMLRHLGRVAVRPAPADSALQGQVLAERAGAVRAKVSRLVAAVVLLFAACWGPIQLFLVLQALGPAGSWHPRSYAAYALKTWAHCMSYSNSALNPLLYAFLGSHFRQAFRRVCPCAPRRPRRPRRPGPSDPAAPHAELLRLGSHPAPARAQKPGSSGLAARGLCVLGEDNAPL
Procedure, shortened: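 Cell line: HEK293, stable human KISS1R. Dye loading 1 h at 37 C after 18 h culture. Read: kinetic fluorescence, 480/540 nm, 3 min at 1 s intervals.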

[5] = G protein-coupled receptor (GPCR) small molecule agonists, calcium flux assay: HEK293 wild type cell line counter screen (AID 1920065)
Procedure, shortened: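 Tox21 10K compounds, 15 concentrations each in triplicate, pin-transferred in DMSO onto dye-loaded cells; kinetic read at 480/540 nm for 3 min, 1 s intervals.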

[6] = p53 small molecule agonists, cell-based qHTS assay with human liver microsomes (AID 1963577);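 note: p53 response element beta-lactamase reporter cells with liver microsomes plus NADPH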
Procedure, shortened: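 HLM-supplemented p53RE-bla reporter assay: 16 h compound exposure at 37 C, microsomes and NADPH each 0.5 mg/mL final, read by fluorescence intensity.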

[7] = p53 small molecule agonists, cell-based qHTS assay with rat liver microsomes (AID 1963578)
Procedure, shortened: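 Quantitative HTS of the Tox21 10K library: p53RE-bla cells, rat liver microsomes plus NADPH at 0.5 mg/mL final each, 16 h at 37 C, beta-lactamase fluorescence detection.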

[8] = p53 small molecule agonists, cell-based qHTS assay with human liver microsomes: qHTS cell viability counter screen (AID 1963579); note: nearly all actives have a fitted effect of over 45% in size; note: potency is the fitted concentration of half-maximal effect
Procedure, shortened: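 Viability of p53RE-bla cells is measured as CellTiter-Glo luminescence following a 16 h, 37 C incubation with compound, liver microsomes from human donors and NADPH.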

[9] = p53 small molecule agonists, cell-based qHTS assay with rat liver microsomes: qHTS cell viability counter screen (AID 1963580); note: nearly all actives have a fitted effect of over 45% in size; note: potency is the fitted concentration of half-maximal effect
Procedure, shortened: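 Cytotoxicity counter screen: intracellular ATP measured by CellTiter-Glo luminescence in the same wells as the beta-lactamase reporter read, on HCT-116 p53RE-bla cells exposed 16 h at 37 C to compounds with rat liver microsomes and NADPH, each 0.5 mg/mL final.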

[10] = p53 small molecule agonists, cell-based qHTS assay: qHTS cell viability counter screen (AID 1963581); note: nearly all actives have a fitted effect of over 45% in size; note: potency is the fitted concentration of half-maximal effect
Procedure, shortened: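 ATP content measured by luminescence in HCT-116 p53RE-bla cells treated 16 h at 37 C, same wells as the reporter screen.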

[11] = p53 small molecule agonists, cell-based qHTS assay (AID 1963582; active = well fitted activation curve with a large enough effect in the signal ratio in the repeat runs, not every such curve was filed as active; the % refers to the signal ratio)
Procedure, shortened: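 16 h compound exposure (37 C) of p53 response element–bla cells, preceded by 5 h recovery at 37 C/5% CO2; read-out via LiveBLAzer B/G FRET substrate, 2 h RT, fluorescence intensity.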

[12] = cAMP Responsive Elements (CRE) small molecule antagonists, cell-based qHTS assay (AID 1963591; active = well fitted inhibition curve with a large enough effect in the signal ratio in the repeat runs, not every such curve was filed as active; the % refers to the signal ratio)
Procedure, shortened: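 First, CRE-bla HEK293T cells settled 18 h at 37 C. Next, compound and 0.25 uM final NKH477 were applied for 3 h. Last, LiveBLAzer B/G substrate was loaded for 2 h at room temperature.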

[13] = target: D(2) dopamine receptor (Homo sapiens) (UniProt P14416); test: Dopamine D2 receptor (DRD2) small molecule agonists, cell-based qHTS assay (AID 1963594); note: nearly all actives have a fitted effect of over 35% in size
D(2) dopamine receptor (Homo sapiens), sequence (P14416 whole entry, looked up): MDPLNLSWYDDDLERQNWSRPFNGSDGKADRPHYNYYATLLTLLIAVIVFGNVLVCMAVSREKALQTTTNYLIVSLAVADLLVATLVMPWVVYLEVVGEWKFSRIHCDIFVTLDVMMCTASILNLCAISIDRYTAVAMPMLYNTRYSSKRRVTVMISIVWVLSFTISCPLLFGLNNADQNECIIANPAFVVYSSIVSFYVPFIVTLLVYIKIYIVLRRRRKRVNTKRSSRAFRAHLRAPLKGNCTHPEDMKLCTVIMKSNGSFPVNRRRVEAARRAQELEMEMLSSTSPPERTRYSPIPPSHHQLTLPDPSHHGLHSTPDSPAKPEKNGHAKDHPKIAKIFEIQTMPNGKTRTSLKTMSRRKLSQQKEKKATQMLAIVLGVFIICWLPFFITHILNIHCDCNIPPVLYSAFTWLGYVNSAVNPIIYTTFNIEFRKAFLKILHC
Procedure, shortened: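 HEK293 cells stably expressing human DRD2, pre-treated with PDE inhibitor Ro20-1724 (0.1 mM final) and compound 10 min at room temperature, then stimulated with NKH477 (200nM […]) for 30 min. cAMP read by HTRF (665/620 nm).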

[14] = target: D(2) dopamine receptor (Homo sapiens) (UniProt P14416); test: Dopamine D2 receptor (DRD2) small molecule antagonists, cell-based qHTS assay (AID 1963595; active = well fitted inhibition curve with a large enough effect in the signal ratio in the repeat runs, with a control signal flat; the % refers to the signal ratio; note: potency is the fitted concentration of half-maximal effect)
Procedure, shortened: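 In this cell-based antagonist screen, compounds act for 10 min at room temperature before a 30 min challenge with 12 nM quinpirole and 200 nM NKH477. cAMP is quantified by HTRF competition in DRD2-HEK293 cells containing 0.1 mM Ro20-1724.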

[15] = target: 5-hydroxytryptamine receptor 2A (Homo sapiens) (UniProt P28223); test: 5-hydroxytryptamine receptor 2A (HTR2A) small molecule agonists, cell-based qHTS assay (AID 1963587); note: nearly all actives have a fitted effect of over 30% in size
5-hydroxytryptamine receptor 2A (Homo sapiens), sequence (P28223 whole entry, looked up): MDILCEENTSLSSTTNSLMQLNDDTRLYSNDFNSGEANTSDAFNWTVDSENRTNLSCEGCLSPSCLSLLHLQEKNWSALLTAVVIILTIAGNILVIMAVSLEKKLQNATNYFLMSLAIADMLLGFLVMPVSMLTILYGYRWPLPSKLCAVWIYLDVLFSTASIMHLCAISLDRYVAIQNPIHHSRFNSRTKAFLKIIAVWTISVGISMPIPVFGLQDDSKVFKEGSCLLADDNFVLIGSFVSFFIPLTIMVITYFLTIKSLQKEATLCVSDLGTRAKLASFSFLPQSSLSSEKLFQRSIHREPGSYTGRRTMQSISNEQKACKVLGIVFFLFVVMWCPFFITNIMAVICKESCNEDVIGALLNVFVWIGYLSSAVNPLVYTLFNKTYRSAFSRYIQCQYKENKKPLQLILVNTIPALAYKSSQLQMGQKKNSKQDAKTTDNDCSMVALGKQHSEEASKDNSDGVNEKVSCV
Procedure, shortened: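 CHO cells stably expressing human HTR2A, plated 18 h, loaded with calcium dye 1 h at 37 C. Agonist mode: compounds added and intracellular calcium fluorescence recorded kinetically for 2 min at 1 sec intervals.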

[16] = target: Muscarinic acetylcholine receptor M1 (Homo sapiens) (UniProt P11229); test: Cholinergic receptor muscarinic 1 (CHRM1) small molecule antagonists, cell-based qHTS assay (AID 1963588); note: nearly all actives have a fitted effect of over 40% in size
Muscarinic acetylcholine receptor M1 (Homo sapiens), sequence (P11229 whole entry, looked up): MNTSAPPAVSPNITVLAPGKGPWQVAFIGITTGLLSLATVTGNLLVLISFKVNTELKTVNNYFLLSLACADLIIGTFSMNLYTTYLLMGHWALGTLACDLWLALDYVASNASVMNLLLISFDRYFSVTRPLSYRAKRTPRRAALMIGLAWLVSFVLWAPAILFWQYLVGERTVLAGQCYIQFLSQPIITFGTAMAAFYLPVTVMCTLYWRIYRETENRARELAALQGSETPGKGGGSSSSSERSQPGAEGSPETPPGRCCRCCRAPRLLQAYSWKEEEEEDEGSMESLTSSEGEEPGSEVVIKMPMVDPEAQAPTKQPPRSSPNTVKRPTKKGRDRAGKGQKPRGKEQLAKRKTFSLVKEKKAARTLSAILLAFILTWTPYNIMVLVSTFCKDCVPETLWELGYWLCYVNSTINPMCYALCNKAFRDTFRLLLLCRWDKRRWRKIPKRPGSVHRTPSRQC
Procedure, shortened: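 Compounds were tested at 15 concentrations in three independent runs. Dye-loaded CHRM1-CHO cells were exposed 5 min at room temperature before stimulation by acetylcholine added at 50nM. Intracellular calcium was read kinetically on FDSS for 3 min.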

[17] = target: Muscarinic acetylcholine receptor M1 (Homo sapiens) (UniProt P11229); test: Cholinergic receptor muscarinic 1 (CHRM1) small molecule agonists, cell-based qHTS assay (AID 1963589); note: nearly all actives have a fitted effect of over 35% in size
Procedure, shortened: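 Homogeneous fluorescence calcium flux, agonist mode. Human M1-expressing CHO cells; compound dosed at 15 concentrations, three independent runs; signal sampled every 1 sec.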

[18] = cAMP Responsive Elements (CRE) small molecule agonists, cell-based qHTS assay (AID 1963590)
Procedure, shortened: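 HEK 293T cells stably bearing CRE-bla were plated at 2,000 cells per well and rested 18 h. Compounds, positive controls or DMSO were added for 3 h at 37 C. LiveBLAzer B/G substrate was then loaded for 2 h at room temperature.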

[19] = target: Beta-2 adrenergic receptor (Homo sapiens) (UniProt P07550); test: Adrenergic beta2 receptor (ADRB2) small molecule antagonists, cell-based qHTS assay (AID 1963592); note: series mostly up to about 92 µM; nearly all actives have a fitted effect of over 50% in size
Beta-2 adrenergic receptor (Homo sapiens), sequence (P07550 whole entry, looked up): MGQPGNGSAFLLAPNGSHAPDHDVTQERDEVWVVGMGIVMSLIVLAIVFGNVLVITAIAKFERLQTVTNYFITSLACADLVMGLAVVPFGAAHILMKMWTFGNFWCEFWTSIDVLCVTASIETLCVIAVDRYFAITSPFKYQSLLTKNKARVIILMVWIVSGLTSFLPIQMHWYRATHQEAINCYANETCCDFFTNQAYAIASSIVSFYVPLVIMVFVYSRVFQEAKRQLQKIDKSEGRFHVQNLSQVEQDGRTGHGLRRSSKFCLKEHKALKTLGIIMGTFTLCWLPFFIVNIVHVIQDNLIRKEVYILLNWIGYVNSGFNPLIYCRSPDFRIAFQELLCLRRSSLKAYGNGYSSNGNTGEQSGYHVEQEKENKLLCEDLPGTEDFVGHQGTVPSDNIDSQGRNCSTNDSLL
Procedure, shortened: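 Assay format: CHO-ADRB2 cells, 18-20hr seeding at 37C/5% CO2, then compound plus 1nM isoproterenol agonist mix for 0.5hr RT. Homogeneous time-resolved fluorescence cAMP detection after 1hr, expressed as 665/615 nm ratio.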

[20] = target: Beta-2 adrenergic receptor (Homo sapiens) (UniProt P07550); test: Adrenergic beta2 receptor (ADRB2) small molecule agonists, cell-based qHTS assay (AID 1963593);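 note: CHO cells stably overexpressing human ADRB2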
Procedure, shortened: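 CHO cells stably over-expressing ADRB2 were plated overnight at 37C, then dosed with compounds plus a stimulation mix containing 100uM IBMX and 25uM Ro-20-1724 for 0.5hr at room temperature. cAMP was measured by HTRF competition, 1hr.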

SMILES	Potency [1]	Potency [2]	Potency [3]	outcome [4]	outcome [5]	Potency [6]	Potency [7]	Potency [8]	Potency [9]	Potency [10]	Potency [11]	Potency [12]	Potency [13]	Potency [14]	Potency [15]	Potency [16]	Potency [17]	Potency [18]	Potency [19]	Potency [20]
Nc1nnc(-c2cccc(Cl)c2Cl)c(N)n1	inactive	inactive	inactive	inactive	inactive	inactive	inactive	inactive	inactive	inactive	inactive	inactive	inactive	inactive	–	–	–	–	–	–
CCCCCCOC(=O)CCCCC	inactive	inactive	inactive	inactive	inactive	inactive	inactive	inactive	inactive	inactive	–	inactive	–	–	inactive	inactive	inactive	inactive	inactive	–
CC(C)[C@H](N)C(=O)OCCOCn1cnc2c(=O)[nH]c(N)nc21	inactive	inactive	inactive	inactive	inactive	inactive	inactive	inactive	inactive	1.78 µM (active)	inactive	–	inactive	inactive	–	–	–	inactive	inactive	inactive
O=S1(=O)CC(Cl)(Cl)C(Cl)(Cl)C1	6.11 µM (active)	2.43 µM (active)	inactive	inactive	inactive	inactive	inactive	5.76 µM (active)	18.2 µM (active)	16.2 µM (active)	–	–	–	–	inactive	inactive	inactive	–	–	–
CS(=O)(=O)c1ccc(-c2cn3ccccc3n2)cc1	inactive	33.5 µM (active)	inactive	inactive	inactive	inactive	inactive	17.8 µM (active)	inactive	inactive	–	inactive	–	–	inactive	inactive	inactive	inactive	–	–
CN(Cc1cc(Br)cc(Br)c1N)C1CCCCC1	16.8 µM (active)	inactive	inactive	inactive	inactive	inactive	inactive	inactive	inactive	inactive	inactive	–	inactive	inactive	–	–	–	–	inactive	inactive
O=NN(CCCl)C(=O)NCCCl	inactive	inactive	inactive	inactive	inactive	inactive	inactive	inactive	inactive	inactive	inactive	–	inactive	inactive	–	–	–	inactive	inactive	inactive
COC(=O)[C@@H]1[C@H]2C[C@H]3c4[nH]c5ccccc5c4CCN3C[C@@H]2CC[C@@H]1O	inactive	inactive	inactive	inactive	inactive	inactive	inactive	inactive	inactive	inactive	inactive	inactive	inactive	23.7 µM (active)	–	–	–	inactive	–	inactive
CC[C@H]1OC(=O)[C@H](C)[C@@H](O[C@H]2C[C@@](C)(OC)[C@@H](O)[C@H](C)O2)[C@H](C)[C@@H](O[C@@H]2O[C@H](C)C[C@H](N(C)C)[C@H]2O)[C@](C)(OC)C[C@@H](C)C(=O)[C@H](C)[C@@H](O)[C@]1(C)O	inactive	inactive	inactive	inactive	inactive	inactive	inactive	inactive	inactive	inactive	inactive	–	inactive	inactive	–	–	–	inactive	inactive	–
